Targets with a hit are over-represented here; the source holds about 7,900 in all. About 0.6% of all pairs of compound and target were hits. A number with no mark means an inactive call.
Tests used:
Assay in all cases: log2 fold change, soluble protein after heating vs DMSO (PISA); higher = thermal stabilisation; K562 cells, 10 uM, 30 min; active = over 0.2 and 3.5 SD of the protein, either way, in both replicates (recomputed)
erlotinib = compound: C#Cc1cccc(Nc2ncnc3cc(OCCOC)c(OCCOC)cc23)c1 [erlotinib]
Procedure, shortened: (§1)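 K562 cells at 2×10^6 cells/mL were treated with 10 μM compound for 30 min. Aliquots were heated for 3 min across 48°C-58°C, pooled, and extracted in PBS with 0.5% NP-40 at 4°C; soluble protein was the supernatant after 21,000xg for 90 min. Soluble protein was quantified by TMTpro 16plex LC-MS/MS with channel sums equalised, and reported as log2 fold change in thermal stability against DMSO controls, with values from duplicates.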

[1] = compound: C/C(=N\NC(=O)C1=CC(=CC=C1)S(=O)(=O)N2CCOCC2)/C3=C(C=CC(=C3)Cl)O
Procedure, shortened: as §1

[2] = compound: C1=CC(=C(C=C1Cl)C2=NC3=NC=CN=C3C(=N2)NC4=CC=NC=C4)F
Procedure, shortened: as §1

[3] = compound: C1=CC(=CC=C1C2=NC3=C(N2)C=C(C=C3)C(=O)N)OC4=CC=C(C=C4)Cl
Procedure, shortened: as §1

[4] = compound: C1=CC2=C(C=CC(=C2)/C=C\3/C(=O)NC(=NCC4=CC=CS4)S3)N=C1
Procedure, shortened: as §1

[5] = compound: C1=CC2=NC=CN=C2C=C1/C=C/3\C(=O)NC(=O)S3
Procedure, shortened: as §1

[6] = compound: C1=CC=C(C=C1)C2=NC(=C(N2)C3=CC=NC=C3)C4=CC(=C(C=C4)Cl)O
Procedure, shortened: as §1

[7] = compound: C1=CC=C2C(=C1)C3=NNC4=CC=CC(=C43)C2=O
Procedure, shortened: as §1

[8] = compound: C1CCN(C1)C(=O)NC2=CC=CC(=C2)NC3=NC=C(C(=N3)NCCC4=CN=CN4)Br
Procedure, shortened: as §1

[9] = compound: C1CN(CCC1(CC2=CC=C(C=C2)Cl)N)C3=NC=NC4=C3C=CN4
Procedure, shortened: as §1

IRAK-1-4 Inhibitor I = compound: C1COCCN1CCN2C3=CC=CC=C3N=C2NC(=O)C4=CC(=CC=C4)[N+](=O)[O-] [IRAK-1-4 Inhibitor I]
Procedure, shortened: as §1

ibrutinib = compound: C=CC(=O)N1CCC[C@@H](n2nc(-c3ccc(Oc4ccccc4)cc3)c3c(N)ncnc32)C1 [ibrutinib]
Procedure, shortened: as §1

[10] = compound: CC(=O)c1cnc2ccc(-c3cc(Cl)c(O)c(Cl)c3)nc2c1N[C@H]1CC[C@H](CN(C)C)CC1
Procedure, shortened: as §1

ralimetinib = compound: CC(C)(C)Cn1c(N)nc2ccc(-c3[nH]c(C(C)(C)C)nc3-c3ccc(F)cc3)nc21 [ralimetinib]
Procedure, shortened: as §1

[11] = compound: CC(C)(O)CC(=O)NCCn1ccc2ncnc(Nc3ccc(Oc4cccc(C(F)(F)F)c4)c(Cl)c3)c21
Procedure, shortened: as §1

[12] = compound: CC(C)C1=C2N=C(C=C(N2N=C1)NCC3=CC=CC=C3)NCCCCCCN
Procedure, shortened: as §1

[13] = compound: CC(C)C[C@@H](C=O)NC(=O)[C@H](CC(C)C)NC(=O)[C@H](CC(C)C)NC(=O)OCc1ccccc1
Procedure, shortened: as §1

pinometostat = compound: CC(C)N(C[C@H]1O[C@@H](n2cnc3c(N)ncnc32)[C@H](O)[C@@H]1O)[C@H]1C[C@@H](CCc2nc3cc(C(C)(C)C)ccc3[nH]2)C1 [pinometostat]
Procedure, shortened: as §1

[14] = compound: CC1=C(C(CC(=O)N1)C2=CC=C(C=C2)C(F)(F)F)C(=O)NC3=C(C=C4C(=C3)C=NN4)F
Procedure, shortened: as §1

[15] = compound: CC1=C(C2=C(C=C1)C(=O)C3=CC=CC=C3N2CCCN)C
Procedure, shortened: as §1

UniProt P30519, sequence (P30519 whole entry, looked up): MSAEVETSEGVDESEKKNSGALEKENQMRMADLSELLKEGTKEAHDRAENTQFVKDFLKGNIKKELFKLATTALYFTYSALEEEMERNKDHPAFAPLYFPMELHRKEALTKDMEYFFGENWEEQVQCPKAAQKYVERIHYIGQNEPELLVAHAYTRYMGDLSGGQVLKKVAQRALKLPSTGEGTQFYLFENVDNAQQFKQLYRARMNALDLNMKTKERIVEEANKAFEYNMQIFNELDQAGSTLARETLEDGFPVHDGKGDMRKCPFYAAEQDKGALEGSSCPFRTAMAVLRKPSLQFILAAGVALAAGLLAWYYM
UniProt P46976, sequence (P46976 whole entry, looked up): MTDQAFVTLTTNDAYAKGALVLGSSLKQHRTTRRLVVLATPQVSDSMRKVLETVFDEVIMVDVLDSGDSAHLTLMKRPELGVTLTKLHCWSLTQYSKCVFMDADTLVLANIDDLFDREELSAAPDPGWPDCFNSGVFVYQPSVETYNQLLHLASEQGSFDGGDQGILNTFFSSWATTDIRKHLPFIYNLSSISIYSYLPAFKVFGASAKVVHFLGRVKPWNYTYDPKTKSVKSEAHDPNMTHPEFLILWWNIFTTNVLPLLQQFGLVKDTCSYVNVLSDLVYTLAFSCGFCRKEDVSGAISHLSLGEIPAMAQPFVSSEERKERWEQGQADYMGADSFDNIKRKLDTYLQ
UniProt P16278, sequence (P16278 whole entry, looked up): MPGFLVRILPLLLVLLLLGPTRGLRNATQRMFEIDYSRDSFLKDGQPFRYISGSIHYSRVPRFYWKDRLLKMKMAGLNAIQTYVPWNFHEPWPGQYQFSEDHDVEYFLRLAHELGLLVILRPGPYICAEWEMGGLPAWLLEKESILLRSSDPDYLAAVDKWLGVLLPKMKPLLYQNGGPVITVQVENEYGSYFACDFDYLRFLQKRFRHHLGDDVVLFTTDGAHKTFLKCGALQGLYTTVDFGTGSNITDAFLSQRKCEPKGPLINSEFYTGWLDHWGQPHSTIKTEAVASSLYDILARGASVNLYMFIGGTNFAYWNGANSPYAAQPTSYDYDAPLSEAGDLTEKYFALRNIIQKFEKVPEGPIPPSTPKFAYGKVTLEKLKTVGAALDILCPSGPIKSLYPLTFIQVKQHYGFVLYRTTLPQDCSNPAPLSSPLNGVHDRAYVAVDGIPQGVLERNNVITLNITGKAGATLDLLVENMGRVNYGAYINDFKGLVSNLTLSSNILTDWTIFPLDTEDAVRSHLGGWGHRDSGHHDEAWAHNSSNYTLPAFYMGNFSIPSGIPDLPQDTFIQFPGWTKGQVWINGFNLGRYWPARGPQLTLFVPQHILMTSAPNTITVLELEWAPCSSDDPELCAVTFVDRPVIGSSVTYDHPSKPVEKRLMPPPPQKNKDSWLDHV
UniProt P0CL80, sequence (P0CL80 whole entry, looked up): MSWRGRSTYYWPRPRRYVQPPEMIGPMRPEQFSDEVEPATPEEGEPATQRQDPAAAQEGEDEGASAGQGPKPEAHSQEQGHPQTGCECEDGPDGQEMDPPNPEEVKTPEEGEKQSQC
UniProt P48507, sequence (P48507 whole entry, looked up): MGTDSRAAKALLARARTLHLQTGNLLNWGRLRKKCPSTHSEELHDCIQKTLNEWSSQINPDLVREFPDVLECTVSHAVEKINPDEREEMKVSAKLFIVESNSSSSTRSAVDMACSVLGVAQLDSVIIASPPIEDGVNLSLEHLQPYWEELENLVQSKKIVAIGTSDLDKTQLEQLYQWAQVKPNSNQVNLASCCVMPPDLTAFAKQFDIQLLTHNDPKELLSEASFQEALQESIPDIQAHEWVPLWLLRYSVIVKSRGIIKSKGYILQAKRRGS
UniProt Q01628, sequence (Q01628 whole entry, looked up): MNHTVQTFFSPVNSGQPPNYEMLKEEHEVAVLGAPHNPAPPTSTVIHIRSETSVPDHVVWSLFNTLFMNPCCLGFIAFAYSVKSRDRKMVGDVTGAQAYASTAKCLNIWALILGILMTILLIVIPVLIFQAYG
UniProt P15260, sequence (P15260 whole entry, looked up): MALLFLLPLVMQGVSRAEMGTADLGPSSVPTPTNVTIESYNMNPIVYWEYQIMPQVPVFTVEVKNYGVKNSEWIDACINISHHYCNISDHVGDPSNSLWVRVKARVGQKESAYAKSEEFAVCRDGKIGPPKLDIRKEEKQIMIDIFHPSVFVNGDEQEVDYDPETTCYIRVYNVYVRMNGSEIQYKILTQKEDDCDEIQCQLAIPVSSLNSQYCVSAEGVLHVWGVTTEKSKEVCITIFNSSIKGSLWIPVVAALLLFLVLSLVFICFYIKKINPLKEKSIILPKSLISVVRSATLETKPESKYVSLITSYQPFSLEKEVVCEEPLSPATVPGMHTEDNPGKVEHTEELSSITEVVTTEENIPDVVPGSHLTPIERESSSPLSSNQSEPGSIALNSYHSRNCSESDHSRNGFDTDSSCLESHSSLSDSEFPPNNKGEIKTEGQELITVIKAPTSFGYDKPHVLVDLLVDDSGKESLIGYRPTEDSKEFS
UniProt Q9Y6M1, sequence (Q9Y6M1 whole entry, looked up): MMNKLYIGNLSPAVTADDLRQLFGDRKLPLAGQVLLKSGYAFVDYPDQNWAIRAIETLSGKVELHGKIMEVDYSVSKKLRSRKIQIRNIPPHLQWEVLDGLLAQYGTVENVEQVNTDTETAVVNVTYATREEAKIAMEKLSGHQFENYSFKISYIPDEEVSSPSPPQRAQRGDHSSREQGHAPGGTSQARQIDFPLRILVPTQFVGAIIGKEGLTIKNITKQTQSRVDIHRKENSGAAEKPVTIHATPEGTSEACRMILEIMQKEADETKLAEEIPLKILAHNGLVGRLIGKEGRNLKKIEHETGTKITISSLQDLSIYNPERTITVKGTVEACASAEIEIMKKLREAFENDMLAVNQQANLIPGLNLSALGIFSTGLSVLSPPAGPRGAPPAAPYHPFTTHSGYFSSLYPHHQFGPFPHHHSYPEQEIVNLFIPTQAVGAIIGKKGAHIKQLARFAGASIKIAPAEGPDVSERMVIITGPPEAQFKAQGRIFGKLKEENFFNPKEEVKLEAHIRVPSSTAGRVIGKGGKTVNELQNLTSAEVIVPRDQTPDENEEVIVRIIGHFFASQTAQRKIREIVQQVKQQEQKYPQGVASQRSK
UniProt Q9H6D7, sequence (Q9H6D7 whole entry, looked up): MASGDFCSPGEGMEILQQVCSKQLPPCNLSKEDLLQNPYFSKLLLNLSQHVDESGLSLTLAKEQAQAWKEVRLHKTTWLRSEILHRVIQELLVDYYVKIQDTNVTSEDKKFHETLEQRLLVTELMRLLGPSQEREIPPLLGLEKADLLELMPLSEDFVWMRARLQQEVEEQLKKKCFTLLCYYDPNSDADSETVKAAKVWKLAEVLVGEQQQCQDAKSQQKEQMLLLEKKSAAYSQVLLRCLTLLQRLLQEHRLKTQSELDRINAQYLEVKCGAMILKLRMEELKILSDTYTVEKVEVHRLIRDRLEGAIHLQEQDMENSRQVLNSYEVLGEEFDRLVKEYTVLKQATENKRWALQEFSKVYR
UniProt Q04446, sequence (Q04446 whole entry, looked up): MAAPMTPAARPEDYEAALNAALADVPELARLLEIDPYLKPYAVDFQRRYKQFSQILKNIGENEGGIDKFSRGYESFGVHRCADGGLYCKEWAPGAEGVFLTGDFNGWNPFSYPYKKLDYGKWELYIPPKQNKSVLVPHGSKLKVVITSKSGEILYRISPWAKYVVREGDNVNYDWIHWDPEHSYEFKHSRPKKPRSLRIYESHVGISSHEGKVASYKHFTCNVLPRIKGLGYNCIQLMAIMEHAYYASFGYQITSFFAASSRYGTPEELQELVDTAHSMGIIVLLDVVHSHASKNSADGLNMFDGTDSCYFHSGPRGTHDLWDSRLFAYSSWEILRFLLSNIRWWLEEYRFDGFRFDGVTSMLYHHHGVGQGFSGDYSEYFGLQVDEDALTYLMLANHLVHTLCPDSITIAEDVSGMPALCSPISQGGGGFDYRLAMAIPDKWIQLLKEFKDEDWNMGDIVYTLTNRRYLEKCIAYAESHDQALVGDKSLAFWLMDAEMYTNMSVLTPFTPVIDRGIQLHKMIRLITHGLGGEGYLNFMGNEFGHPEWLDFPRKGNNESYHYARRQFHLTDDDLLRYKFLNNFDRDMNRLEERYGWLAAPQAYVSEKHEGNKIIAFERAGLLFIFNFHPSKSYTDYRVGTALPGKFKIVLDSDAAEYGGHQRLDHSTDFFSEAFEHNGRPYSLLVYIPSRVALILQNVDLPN
UniProt P07910, sequence (P07910 whole entry, looked up): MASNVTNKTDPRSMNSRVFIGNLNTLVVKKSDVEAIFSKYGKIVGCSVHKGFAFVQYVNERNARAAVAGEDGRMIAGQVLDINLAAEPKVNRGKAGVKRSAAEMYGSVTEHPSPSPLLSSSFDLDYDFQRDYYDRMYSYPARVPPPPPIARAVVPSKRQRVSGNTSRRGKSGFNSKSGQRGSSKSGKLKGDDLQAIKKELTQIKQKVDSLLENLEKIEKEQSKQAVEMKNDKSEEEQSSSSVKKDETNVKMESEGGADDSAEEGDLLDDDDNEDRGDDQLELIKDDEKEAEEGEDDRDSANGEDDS
UniProt Q86VQ1, sequence (Q86VQ1 whole entry, looked up): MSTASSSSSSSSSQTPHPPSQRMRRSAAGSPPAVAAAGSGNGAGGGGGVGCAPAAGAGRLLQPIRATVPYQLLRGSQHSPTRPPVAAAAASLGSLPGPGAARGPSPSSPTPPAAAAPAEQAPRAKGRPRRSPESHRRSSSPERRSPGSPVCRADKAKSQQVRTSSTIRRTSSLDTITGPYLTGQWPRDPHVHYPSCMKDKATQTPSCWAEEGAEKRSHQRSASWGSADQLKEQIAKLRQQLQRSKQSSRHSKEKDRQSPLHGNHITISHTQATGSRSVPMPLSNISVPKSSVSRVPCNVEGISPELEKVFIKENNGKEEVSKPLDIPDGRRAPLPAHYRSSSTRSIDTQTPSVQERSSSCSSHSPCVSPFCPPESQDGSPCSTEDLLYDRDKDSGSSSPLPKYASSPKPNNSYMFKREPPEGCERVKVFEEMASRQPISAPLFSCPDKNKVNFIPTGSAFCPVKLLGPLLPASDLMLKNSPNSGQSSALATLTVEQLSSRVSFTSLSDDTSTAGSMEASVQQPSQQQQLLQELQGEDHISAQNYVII

Row | Target | log2 fold change (erlotinib) | log2 fold change [1] | log2 fold change [2] | log2 fold change [3] | log2 fold change [4] | log2 fold change [5] | log2 fold change [6] | log2 fold change [7] | log2 fold change [8] | log2 fold change [9] | log2 fold change (IRAK-1-4 Inhibitor I) | log2 fold change (ibrutinib) | log2 fold change [10] | log2 fold change (ralimetinib) | log2 fold change [11] | log2 fold change [12] | log2 fold change [13] | log2 fold change (pinometostat) | log2 fold change [14] | log2 fold change [15]
1 | IFITM3 (UniProt Q01628) | -0.093 | -0.031 | -0.471 (active) | 0.042 | -0.041 | 0.058 | 0.118 | -0.01 | -0.016 | -0.03 | -0.067 | -0.02 | -0.241 | 0.031 | 0.108 | -0.082 | 0.008 | -0.181 | -0.207 | 0.163
2 | IFNGR1 (UniProt P15260) | 0.256 | 0.003 | 0.156 | -0.208 | -0.033 | -0.033 | -0.066 | -0.035 | 0.048 | 0.247 |  | 0.224 | -0.086 | -0.017 | -0.067 | 0.199 | 0.14 |  | 0.054 | -0.093
3 | IGF2BP2 (UniProt Q9Y6M1) | -0.013 | -0.083 | -0.255 | -0.015 | 0.158 | 0.014 | 0.007 | 0.075 | 0.057 | 0.075 | -0.168 | 0.048 | -0.011 | 0.209 | 0.037 | -0.249 | 0.106 | 0.477 | 0.087 | -0.054
4 | FASTKD1 (UniProt Q53R41) | 0.207 | 0.219 | 0.142 | -0.051 | -0.072 | -0.033 | 0.281 | 0.093 | -0.108 | -0.014 | 0.016 | -0.186 | -0.043 | 0.013 | -0.316 | -0.047 | 0.116 | 0.038 | -0.345 | 0.2
5 | GBE1 (UniProt Q04446) | 0.008 | 0.135 | 0.037 | -0.057 | 0.158 | -0.019 | -0.058 | -0.03 | -0.061 | -0.108 | -0.241 | -0.026 | -0.102 | 0.051 | -0.074 | -0.23 | 0.027 | 0.186 |  | 0.04
6 | GEMIN5 (UniProt Q8TEQ6) | -0.007 | 0.066 | -0.049 | 0.023 | 0.037 | 0.045 | 0.01 | 0.01 | 0.015 | 0.017 | -0.037 | -0.014 | -0.155 | 0.034 | -0.049 | -0.422 (active) | 0.033 | 0.043 | 0.004 | -0.28 (active)
7 | GYG1 (UniProt P46976) | -0.064 | 0.016 | -0.23 | 0.005 | 0.089 | -0.039 | -0.109 | 0.083 | -0.075 | -0.027 | -0.055 | 0.025 | -0.29 | 0.176 | 0.029 | -0.114 | 0.064 | 0.125 | 0.03 | 0.035
8 | HIST2H2BF isoform 2 (UniProt Q5QNW6) | 0.013 | -0.161 | -0.433 | 0.046 | 0.048 | 0.223 | -0.057 | -0.083 | 0.191 | -0.373 | -0.165 | 0.148 | -0.054 | 0.162 | 0 | -0.047 | 0.226 | 0.422 | 0.002 | 0.601
9 | HMOX2 (UniProt P30519) | 0.065 | 0.057 | 0.039 | -0.038 | 0.024 | -0.023 | 0.03 | 0.032 | -0.04 | 0.016 | -0.061 | -0.035 | -0.092 | 0.081 | 0.031 | 0.08 | 0.028 | 0 | -0.016 | 0.012
10 | HNRNPC isoform 2 (UniProt P07910) | 0.093 | -0.349 | -0.682 | 0.204 | 0.025 | 0.188 | -0.172 | -0.164 | 0.087 | -0.385 | -0.332 | 0.043 | -0.365 | 0.106 | 0.195 | -0.197 | 0.281 | 0.238 | -0.01 | -0.629
11 | GLB1 (UniProt P16278) | -0.082 | 0.038 | 0 | -0.006 | 0.018 | -0.028 | 0.013 | -0.011 | 0.017 | -0.009 | 0.041 | 0.033 | -0.005 | -0.009 | 0.048 | -0.282 (active) | 0.062 | 0.021 | 0.014 | -0.015
12 | GLCCI1 (UniProt Q86VQ1) | 0.027 | -0.101 | -0.058 | -0.006 | 0.091 | 0.023 | -0.264 | -0.017 | -0.044 | -0.024 | 0.062 | 0.013 | -0.131 | 0.001 | -0.012 | 0.075 | 0.017 | -0.03 | 0.098 | -0.013
13 | HAUS4 (UniProt Q9H6D7) | -0.112 | 0.097 | 0.041 | -0.095 | 0.018 | -0.065 | -0.085 | -0.087 | -0.001 | 0.001 |  | 0.103 | -0.107 | 0.112 | 0.246 | -0.51 (active) | 0.139 |  | 0.095 | 0.048
14 | GLS isoform 3 (UniProt O94925) | 0.09 | 0.156 | -0.041 | -0.094 | 0.027 | 0.004 | 0 | -0.082 | -0.11 | -0.12 | 0.011 | -0.15 | -0.046 | -0.19 | -0.547 (active) | -0.034 | -0.04 | -0.088 | 0 | -0.068
15 | GAGE12F (UniProt P0CL80) | -0.056 | -0.061 | 0.017 | -0.035 | 0.08 | 0.025 | -0.007 | 0.011 | -0.088 | 0.052 | 0.045 | 0.025 | 0.037 | -0.038 | 0.02 | 0.015 | 0.019 | -0.06 | 0.004 | 0.128
16 | GCLM (UniProt P48507) | -0.054 | 0.199 | 0.014 | -0.019 | -0.078 | 0.088 | -0.006 | 0.064 | -0.008 | -0.035 | -0.065 | -0.038 | 0.106 | 0.002 | -0.104 | -0.034 | 0.02 | 0.049 | -0.078 | -0.023
